TEAD-YAP block – TEAD-YAP interaction inhibition; HEK-TIYL cells, TEAD-Gal4/YAP UAS-luciferase luminescence; inhibition, % at 9.12 µM; hit rate 1.4% among 640,000; AID 1259422; in the data active = inhibition above about 32%;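 note: 0% = median of test compound wells and 100% = reference inhibitor wells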
FBW7 act – human FBW7 E3 ligase activation, primary screen; Q969H0; hit rate 0.13% among 650,000; normalized activity (activation), % at 26.1 µM; AID 1259310; AlphaScreen FBW7–phospho-cyclin E peptide binding, activator screen; in the data active = normalized activity above about 1.9%;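 note: purified mutant Fbw7 with reduced substrate affinity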
MITF primary – inhibitors of human MITF | O75030 | inhibition, % at 2.6 µM | hit rate 0.91% among 650,000 | AlphaScreen MITF homodimerization, bead proximity signal; in the data active = inhibition above about 50%;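 note: 0% = vehicle wells with protein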
GPR151 ag – activators of human GPR151. Q8TDV0. PathHunter beta-arrestin GPR151 cells, luminescence. activation, % at 11.2 µM. hit rate 1% among 650,000. AID 1508602; in the data active = activation above about 4.9%;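 note: 0% = median of compound wells and 100% = cells with positive control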
GPR151 conf act – human GPR151 activation, confirmation screen; GPR151 PathHunter beta-arrestin cells, luminescence, 90 min; % of EA-reagent control over plate median; shares compounds with GPR151 ag; AID 1508609; 6,700 tested, under 10 active; activation, % at 11.2 µM;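 active = mean percent activation across replicates above the confirmation screen cutoff of 4.91%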
GPR119 ag – counter-screen for GPR151 activators: effect on human GPR119; shares compounds with GPR151 ag; hit rate 0.3% among 6,700; activation, % at 11.2 µM; GPR119 PathHunter beta-arrestin cells, luminescence, 90 min; 0 = compound-well median, 100 = enzyme-acceptor control; AID 1508611;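 active = mean percent activation in the counterscreen above 29.09%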;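 note: counterscreen on off-target GPR119 to flag nonselective hits from the GPR151 activator screen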
Target sequence (Q8TDV5 whole entry, looked up): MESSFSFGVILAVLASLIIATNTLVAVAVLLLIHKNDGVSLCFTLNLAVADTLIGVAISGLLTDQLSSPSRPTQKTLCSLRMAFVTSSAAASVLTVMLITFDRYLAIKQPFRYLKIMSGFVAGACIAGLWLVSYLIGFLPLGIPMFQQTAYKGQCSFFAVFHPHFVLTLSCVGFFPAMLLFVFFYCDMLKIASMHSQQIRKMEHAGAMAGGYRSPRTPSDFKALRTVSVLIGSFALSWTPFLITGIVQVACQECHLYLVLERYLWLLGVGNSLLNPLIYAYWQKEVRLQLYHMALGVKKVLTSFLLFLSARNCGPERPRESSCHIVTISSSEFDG
Active calls of the source: *; x = no result given. Rows were chosen to be rich in hits. Some 3.5% of all compounds tested hit in one or more screens of this group.

SMILES	TEAD-YAP block	FBW7 act	MITF primary	GPR151 ag	GPR151 conf act	GPR119 ag
C[C@@H](O)C(=O)N1CCCN(S(=O)(=O)c2cccc3cnccc23)CC1	-5	0	8	-1	x	x
COc1ccc(/C=C/C(=O)Nc2sc3c(c2C(=O)NCc2cccnc2)CCCC3)cc1	6	0	6	6.7*	1	-6
O=C(N/N=C/c1c(O)c([N+](=O)[O-])cc2oc3c(c12)CCCC3)c1ccco1	-10	0	-13	0	x	x
CCOC(=O)c1ccccc1NC(=O)Nc1ccc(F)cc1	-1	0	-5	7.5*	0	4
Fc1ccc(-c2nc(-c3cccnc3)ncc2-c2ccncn2)cc1	6	0	8	1	x	x
CCCSc1nnc(NC(=O)c2nc(SCC)ncc2Cl)s1	8	0	4	-3	x	x
O=C(CSc1nnc(-c2ccc(Br)cc2)o1)NC1CCCC1	3	0	4	8.1*	0	1
CC1CN(S(=O)(=O)c2ccc(C(=O)Nc3ccncc3NC(=O)c3ccc(S(=O)(=O)N4CC(C)OC(C)C4)cc3)cc2)CC(C)O1 (stereo not given)	-3	0	7	0	x	x
Cc1cc2n(n1)C(c1cccc(O)c1)Nc1ccccc1-2 (stereo not given)	7	0	11	7.9*	0	3
O=C(O)c1ccc(Cn2cnc3scc(-c4ccccc4)c3c2=O)cc1	-1	0	0	5.2*	0	7
CC(C(=O)N/N=C/c1ccccc1O)n1nnc2ccccc21 (stereo not given)	3	0	29	-1	x	x
CC(C(=O)NCCc1c[nH]c2ccccc12)N1C(=O)CC(C)(C)Sc2ccccc21 (stereo not given)	1	0	16	0	x	x
CCOC(=O)c1ccc(NC(=O)c2sc(NC(=O)c3ccc(OC)cc3)c(C(=O)OCC)c2C)cc1	7	0	-1	0	x	x
Cc1cccc(NC(=O)CSCCO)c1C	13	0	8	-1	x	x
CC(C)[C@@H]1NC(=O)[C@H]2CN(C(=O)c3ccc(Cl)cc3)CCN2C1=O	-2	0	-1	2	x	x
O=C1NC(c2ccc(Cl)cc2Cl)Oc2ccccc21 (stereo not given)	3	0	12	8.9*	2	-1
COc1ccc(-c2cc(-c3ccc(C)cc3)[nH]c(=O)c2C#N)cc1	-5	0	7	0	x	x
COc1ccc(-c2cc(C(C)=O)c(C)n2CCC(=O)Nc2ccc(OC)cc2OC)cc1	-2	0	8	0	x	x
Cc1ccc2c(Cn3cc(C(F)(F)F)cc(Cl)c3=O)cc(=O)oc2c1	-3	0	-8	7.6*	-1	-7
Cc1ccc(Nc2nnc(-c3ccc(N4CCOCC4)c([N+](=O)[O-])c3)s2)cc1Cl	-14	0	1	4	x	x
N#Cc1ccccc1CN1CCC(Oc2cccc(-c3cccnc3)c2)CC1	8	0	1	5.2*	-1	7
CCCc1cc(C(N)=O)c(NC(=O)C2CCCO2)s1 (stereo not given)	-1	0	21	10*	1	14
CC1=CC(C)C2COC(c3ccccc3O)C1C2 (stereo not given)	3	0	-1	5.3*	0	-5
CCOC(=O)c1sc(-c2ccccc2)cc1NC(=S)NC(=O)CN1C(=O)CCC1=O	-3	0	6	7.7*	1	7
Nc1cc(C(=O)c2ccc(O)c(N)c2)ccc1O	-4	0	20	0	x	x
SMILES	TEAD-YAP block	FBW7 act	MITF primary	GPR151 ag	GPR151 conf act	GPR119 ag
Cc1cc(C)c(-n2c(O)c(/C=C3\C=CC=N3)c(=O)[nH]c2=O)c(C)c1	46*	0	1	7.3*	1	7
CCOC(=O)c1c(CC(C)C)csc1NC(=O)c1ccc(Br)cc1	-4	0	-2	2	x	x
Cc1nn(-c2ccccc2)c(Cl)c1/C=C1\SC(=S)NC1=O	1	0	4	5.3*	1	9
Cc1ccc(C)c(OCC(=O)NNC(=O)c2ccc(Br)o2)c1	-10	0	-3	2	x	x
COc1ccc(Cl)cc1/C=C/c1[nH]c(=O)[nH]c(=O)c1[N+](=O)[O-]	5	0	-19	7.3*	2	24
Cc1cc(-n2c(SCc3ccccc3)nc3ccsc3c2=O)ccc1Cl	-7	0	1	5.6*	1	8
COc1ccccc1C(=O)Nc1ccc(C(=O)OC2CCCCC2)cc1	-9	0	17	0	x	x
O=C(CN1c2cccc3cccc(c23)S1(=O)=O)Nc1ccc(Br)cc1F	8	0	-9	7.1*	1	9
Cc1cccc(C)c1NC(=O)c1nc(S(C)(=O)=O)ncc1Cl	-25	0	-15	0	x	x
COc1ccc(-c2nc(SCC(=O)Nc3ccc4c(c3)OCO4)n[nH]2)cc1	-19	0	-3	6.5*	0	4
Cc1cccc(/C=N\NC(=O)c2ccccc2Cl)c1O	-61	0	-2	1	x	x
COc1ccc(C(=O)N/C(=C/c2cccc([N+](=O)[O-])c2)C(=O)Nc2cc(Cl)ccc2C)c(Cl)c1	-8	0	-11	12*	0	-6
CC(C)c1ccc(N2CC(O)=C(c3nc4ccccc4[nH]3)C2=N)cc1	-9	0	10	7.9*	0	-2
CC(=O)Nc1ccc(Nc2ccc(S(C)(=O)=O)cc2[N+](=O)[O-])cc1	6	0	1	-1	x	x
COCc1nnc(NC(=O)C2CCCCC2)s1	-7	0	13	6.4*	-1	-10
CC(=O)Nc1ccc(C(=O)CSc2nncn2C)cc1	-1	0	1	9.6*	0	6
CCN(CC)c1nc(NCCCN2CCCC2=O)nc(NC2CC2)n1	-7	0	-1	5.1*	0	-4
O=C(Cc1ccc(N2CCC(NCCn3ccnc3)CC2)cc1)NCCc1cccc(F)c1	-2	0	-8	6.0*	-1	-9
COc1ccc(S(=O)(=O)N2CCN(CC(=O)c3ccco3)CC2)cc1OC	2	0	7	12*	0	0
O=C(N=C1N=C2C=CC(Cl)=CN2Cc2ccccc21)c1ccc(Cl)c([N+](=O)[O-])c1	-16	0	-1	17*	1	-6
COc1cc(OC)nc(CSCC(=O)N2CCN(CC(=O)N3CCOCC3)CC2)n1	1	0	8	5.2*	0	-12
COC(C(=O)NCc1nc(-c2ccncc2)n[nH]1)c1ccccc1 (stereo not given)	0	0	-1	0	x	x
CCSC1=NSC2=NC(=O)/C(=C\c3ccc([N+](=O)[O-])cc3)C(=N)N12	-8	0	-4	0	x	x
COc1ccccc1N1CCN(c2ncnc3sc(C(=O)Nc4cc(OC)c(OC)c(OC)c4)c(C)c23)CC1	-1	0	7	1	x	x
